Laboratory results published in PubChem BioAssay.
Active and inactive are the calls of the source.

Columns and labels:
[1] = small molecules captured by biotinylated probe aFSTL3 – biochemical, small-molecule microarray, fluorescence 635/667, stem cell growth factor project, primary screen (AID 1064); conditions: higher = more signal;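 note: measures binding of the biotinylated anti-FSTL3 antibody to printed compounds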
[2] = binders from COS7 lysate, DM2A8 probe, primary screen, torsin A project, cell lysate, small-molecule microarray, fluorescence 635/667 (AID 1065); conditions: higher = more signal, COS7 lysate expressing mutant human TOR1A
[3] = small molecules captured by biotinylated probe aFGF2 – biochemical, small-molecule microarray, fluorescence 635/667, stem cell growth factor project, primary screen (AID 1067); conditions: higher = more signal;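 note: measures binding of biotinylated aFGF2 protein to printed compounds on slides; z-score merges feature fluorescence and signal-to-noise across triplicate slides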
[4] = small molecules captured by biotinylated probe aFGF10 – biochemical, small-molecule microarray, fluorescence 635/667, stem cell growth factor project, primary screen (AID 1071); conditions: higher = more signal;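 note: score merges 667 nm spot intensity and signal to noise from triplicate slides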
[5] = target: Neurogenic locus notch homolog protein 2 (Homo sapiens) (UniProt Q04721); assay: small molecules binding Notch2 protein – biochemical, small-molecule microarray, 635 nm fluorescence, stem cell growth factors, primary screen (AID 1073); conditions: higher = more signal
Neurogenic locus notch homolog protein 2 (Homo sapiens), sequence (Q04721 whole entry, looked up, canonical isoform): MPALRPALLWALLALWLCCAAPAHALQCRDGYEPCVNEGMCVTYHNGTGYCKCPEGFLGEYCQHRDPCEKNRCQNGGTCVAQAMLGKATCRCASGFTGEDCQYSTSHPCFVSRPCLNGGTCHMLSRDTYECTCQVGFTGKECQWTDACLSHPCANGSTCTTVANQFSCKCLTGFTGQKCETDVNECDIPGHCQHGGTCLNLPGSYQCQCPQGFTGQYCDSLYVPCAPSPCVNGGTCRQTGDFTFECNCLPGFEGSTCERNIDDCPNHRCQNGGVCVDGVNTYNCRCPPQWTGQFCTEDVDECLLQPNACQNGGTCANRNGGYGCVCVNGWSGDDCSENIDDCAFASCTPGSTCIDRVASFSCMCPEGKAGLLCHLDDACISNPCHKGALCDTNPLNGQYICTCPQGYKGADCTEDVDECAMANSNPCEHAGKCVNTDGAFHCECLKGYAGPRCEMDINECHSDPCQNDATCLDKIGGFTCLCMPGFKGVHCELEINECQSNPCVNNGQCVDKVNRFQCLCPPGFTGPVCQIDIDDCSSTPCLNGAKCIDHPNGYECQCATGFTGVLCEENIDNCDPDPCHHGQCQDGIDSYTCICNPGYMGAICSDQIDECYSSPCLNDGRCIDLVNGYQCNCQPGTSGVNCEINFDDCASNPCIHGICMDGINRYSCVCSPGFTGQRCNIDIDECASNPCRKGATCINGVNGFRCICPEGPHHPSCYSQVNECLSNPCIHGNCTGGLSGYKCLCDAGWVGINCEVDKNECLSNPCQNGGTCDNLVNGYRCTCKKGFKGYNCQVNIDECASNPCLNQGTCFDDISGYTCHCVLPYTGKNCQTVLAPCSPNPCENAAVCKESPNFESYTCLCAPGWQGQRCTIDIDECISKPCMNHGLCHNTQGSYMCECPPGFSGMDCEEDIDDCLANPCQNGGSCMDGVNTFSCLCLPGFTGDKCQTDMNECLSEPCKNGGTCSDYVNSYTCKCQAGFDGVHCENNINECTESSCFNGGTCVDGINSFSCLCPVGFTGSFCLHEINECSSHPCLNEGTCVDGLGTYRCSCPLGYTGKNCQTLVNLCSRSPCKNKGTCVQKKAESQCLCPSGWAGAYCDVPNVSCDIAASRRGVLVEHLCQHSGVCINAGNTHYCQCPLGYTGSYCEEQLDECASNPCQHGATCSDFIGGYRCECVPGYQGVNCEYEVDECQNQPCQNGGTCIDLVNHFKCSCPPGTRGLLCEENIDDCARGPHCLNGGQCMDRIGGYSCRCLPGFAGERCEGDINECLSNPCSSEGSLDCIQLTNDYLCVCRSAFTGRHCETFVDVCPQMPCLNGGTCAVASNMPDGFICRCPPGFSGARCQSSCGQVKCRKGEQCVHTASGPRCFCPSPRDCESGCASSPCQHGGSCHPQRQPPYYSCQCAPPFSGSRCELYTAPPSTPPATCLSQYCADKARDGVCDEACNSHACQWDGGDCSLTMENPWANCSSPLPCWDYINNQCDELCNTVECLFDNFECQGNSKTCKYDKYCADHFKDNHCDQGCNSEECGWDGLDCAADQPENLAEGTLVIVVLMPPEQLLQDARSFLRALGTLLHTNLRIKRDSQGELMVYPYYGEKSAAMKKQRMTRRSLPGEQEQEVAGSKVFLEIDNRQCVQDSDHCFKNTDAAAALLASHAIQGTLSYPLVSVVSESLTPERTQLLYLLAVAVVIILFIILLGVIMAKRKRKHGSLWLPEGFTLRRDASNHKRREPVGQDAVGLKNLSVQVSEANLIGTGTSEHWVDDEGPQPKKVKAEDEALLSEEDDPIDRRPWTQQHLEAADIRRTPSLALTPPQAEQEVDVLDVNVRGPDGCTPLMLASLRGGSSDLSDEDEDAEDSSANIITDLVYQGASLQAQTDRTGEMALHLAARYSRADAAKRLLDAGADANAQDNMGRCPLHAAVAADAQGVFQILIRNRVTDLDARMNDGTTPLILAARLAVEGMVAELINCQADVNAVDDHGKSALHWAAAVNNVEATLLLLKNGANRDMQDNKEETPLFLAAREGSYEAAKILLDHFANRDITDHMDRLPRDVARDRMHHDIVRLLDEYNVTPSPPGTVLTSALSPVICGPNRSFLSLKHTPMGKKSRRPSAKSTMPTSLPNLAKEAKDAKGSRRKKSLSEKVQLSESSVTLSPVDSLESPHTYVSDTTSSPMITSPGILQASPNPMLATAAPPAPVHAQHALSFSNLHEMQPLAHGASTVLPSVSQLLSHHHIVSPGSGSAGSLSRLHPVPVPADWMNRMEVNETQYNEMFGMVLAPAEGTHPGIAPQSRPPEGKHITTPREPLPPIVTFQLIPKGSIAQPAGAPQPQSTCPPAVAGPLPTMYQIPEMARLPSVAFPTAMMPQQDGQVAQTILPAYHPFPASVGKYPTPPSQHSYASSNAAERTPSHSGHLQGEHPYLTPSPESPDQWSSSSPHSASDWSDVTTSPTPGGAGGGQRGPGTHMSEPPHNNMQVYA

[6] = target: Pro-neuregulin-1, membrane-bound isoform (Homo sapiens) (UniProt Q02297); assay: small molecules binding neuregulin-1 protein – biochemical, small-molecule microarray, fluorescence 635/667, psychiatric disease protein project, primary screen (AID 1075); conditions: NRG1 binding, 635 nm fluorescence, higher = more signal;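 note: score combines 667 nm spot fluorescence with signal to noise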
Pro-neuregulin-1, membrane-bound isoform (Homo sapiens), sequence (Q02297 whole entry, looked up, the tested form may be a part, canonical isoform): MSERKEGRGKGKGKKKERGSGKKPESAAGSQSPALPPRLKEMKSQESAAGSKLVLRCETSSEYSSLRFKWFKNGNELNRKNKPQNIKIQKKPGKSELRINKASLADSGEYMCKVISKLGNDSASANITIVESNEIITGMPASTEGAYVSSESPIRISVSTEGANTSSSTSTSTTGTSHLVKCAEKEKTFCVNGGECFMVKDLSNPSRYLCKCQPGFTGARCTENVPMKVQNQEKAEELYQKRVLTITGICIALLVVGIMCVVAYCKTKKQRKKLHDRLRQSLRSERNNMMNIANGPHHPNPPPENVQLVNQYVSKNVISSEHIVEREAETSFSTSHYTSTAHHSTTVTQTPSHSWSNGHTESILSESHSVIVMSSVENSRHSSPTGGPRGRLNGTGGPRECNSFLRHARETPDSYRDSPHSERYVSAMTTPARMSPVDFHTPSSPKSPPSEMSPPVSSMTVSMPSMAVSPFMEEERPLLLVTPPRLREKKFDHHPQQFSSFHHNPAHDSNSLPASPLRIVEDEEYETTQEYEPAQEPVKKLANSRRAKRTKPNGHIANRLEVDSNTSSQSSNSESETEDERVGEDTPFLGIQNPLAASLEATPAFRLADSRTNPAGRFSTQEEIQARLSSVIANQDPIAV

[7] = test system: Neuregulin-1 EGF-like domain; assay: small molecules binding NRG1 EGF domain – biochemical, small-molecule microarray, 635 nm fluorescence, primary screen (AID 1081); conditions: higher = more signal;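 note: binding of the protein to compounds printed on small-molecule microarray slides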
[8] = FRG1 expression reporter modulators in myotubes – cell-based, C2C12 myotubes, firefly/Renilla luciferase, luminescence, FRG1 inhibition for FSHD, primary screen (AID 1084); conditions: FRG1 promoter luciferase, higher = more signal, called active from +8 up or from −8 down
[9] = small molecules captured by biotinylated probe aFST – biochemical, small-molecule microarray, fluorescence 635/667, stem cell growth factor project, primary screen (AID 1086); conditions: higher = more signal;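 note: score merges 667 nm fluorescence with signal-to-noise of each printed compound spot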
[10] = binders of probe aHhip on microarray, primary screen, stem cell growth factor project, biochemical, small-molecule microarray, fluorescence 635/667 (AID 1087); conditions: higher = more signal;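 note: score merges spot fluorescence at 667nm with spot signal to noise ratio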

| Structure (SMILES) | composite z-score [1] | composite z-score [2] | composite z-score [3] | composite z-score [4] | composite z-score [5] | composite z-score [6] | composite z-score [7] | z-score [8] | composite z-score [9] | composite z-score [10] |
| --- | --- | --- | --- | --- | --- | --- | --- | --- | --- | --- |
| O=C1C2C=CC(C(O)C(c3ccccc3)c3ccccc3)N(Nc3ccc([N+](=O)[O-])cc3)C2C(=O)N1c1ccccc1 (stereo not given) | 0.141 | 0.311 | 0.138 | 1.16 | 1.64 | 1.84 | 1.27 | 0.117 (inactive) | 1.37 | -0.0994 |
| C[C@H]1C2[C@H](Cc3ccccc3)NC(=O)[C@]23C(=O)N[C@H](Cc2ccccc2)C(=O)N[C@@H](Cc2ccccc2)C(=O)NC/C=C\C/C=C/C3[C@@H]2O[C@]12C (stereo not given in full) | -0.446 | 0.107 | -0.147 | 0.388 | 0.155 | -0.384 | -0.199 | -0.293 (inactive) | -0.137 | 0.122 |
| COc1ccc(C(O)C2C=CC3C(=O)N(C)C(=O)C3N2N2CCCCC2)cc1OCc1ccccc1 (stereo not given) | 0.556 | -0.599 | -0.0135 | 0.49 | 1.57 | 1.52 | 1.27 | 0.451 (inactive) | 0.994 | 0.232 |
| O=C1O[C@H](c2ccccc2)[C@H](c2ccccc2)N2[C@H]1[C@@H](C(=O)Nc1nc3ccccc3s1)[C@]1(C(=O)Nc3ccc(C#CC4(O)CCCCCC4)cc31)[C@H]2c1ccc(O)cc1 | -0.299 | -0.0427 | -0.0407 | 0.443 | 1.34 | 1.8 | 1.14 | 0.36 (inactive) | 0.668 | 0.0623 |
| CO[C@H]1COC(=O)CC=C[C@@H](C)COC(=O)[C@@H](C)NC(=O)CC=C[C@@H]1C | -1.1 | 2.24 | -0.138 | -0.248 | -0.604 | -0.907 | -0.228 | -1.88 (inactive) | 0.219 | 0.0274 |
| O=C1c2ccccc2[C@](Cc2ccccc2I)(C(=O)NCc2ccccc2)[C@H](c2ccc(CO)cc2)N1Cc1ccccc1C(F)(F)F | 0.988 | 0.077 | -0.131 | -0.787 | -1.28 | 0.385 | -0.56 | -1.98 (inactive) | -0.318 | -0.134 |
| CC(c1ccccc1)C(O)C1C=CC2C(=O)N(C)C(=O)C2N1N(c1ccccc1)c1ccccc1 (stereo not given) | 1 | 0.23 | 0.0395 | -0.167 | 1.08 | 0.504 | 1.03 | -0.206 (inactive) | 0.657 | -0.0024 |
| [N-]=[N+]=NCc1ccccc1C[C@]1(C(N)=O)N=C(c2ccc(OCCCO)cc2)O[C@H]1c1ccccc1CN=[N+]=[N-] | 1.15 | 1.14 | 0.128 | 0.616 | 1.09 | 1.74 | 1 | -1.55 (inactive) | 0.823 | -0.3 |
| C=CC[C@]1(C(=O)O)N=C(c2ccc(OCCCO)cc2)O[C@H]1c1ccccc1 | 1.03 | -0.269 | -0.0985 | -0.2 | -0.0704 | 1.87 | 1.12 | 0.197 (inactive) | 0.0226 | -0.169 |
| C=CC[C@]1(C(=O)N2CCCCC2)N=C(c2ccc(OCCCO)cc2)O[C@H]1c1ccccc1N=[N+]=[N-] | 1.16 | 1.11 | 0.256 | 0.984 | 1.5 | 1.67 | 1.24 | -2.1 (inactive) | 1.87 | -0.0237 |
| CCCNC(=O)[C@@H]1c2ccccc2C(=O)N(Cc2cc(F)cc(C(F)(F)F)c2)[C@H]1c1ccc(CO)cc1 | -0.0356 | 0.711 | 0.032 | 0.525 | 1.12 | 1.03 | 1.25 | -1.02 (inactive) | 0.613 | 0.0176 |
